# esBAF inh: inhibitors of esBAF chromatin remodeling in mouse ES cells. Bmi1-luciferase knock-in reporter, 24 h; 100% = twice the neutral-well signal. reporter increase, % at 12.5 µM. 2% of 350,000 active. AID 602393; in the data active means activation above about 40%; inconclusive means no clear call, values can overlap the other calls;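 further: 0% = median of the plate's neutral control wells and 100% = double that signal; a rise in the Bmi1 reporter signal indicates esBAF inhibition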
# AHR act: activators of human aryl hydrocarbon receptor. P35869. AHR-responsive luciferase reporter cells, luminescence. activation, % at 5 µM. AID 2796. 2.5% of 320,000 active; in the data active means activation above about 47%;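 further: 0% = vehicle wells and 100% = reference agonist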
# MITF TRPM1 HTS: MITF TRPM1 promoter activation in melanoma cells | SK-MEL-5 TRPM1-promoter luciferase, 24 h; % of positive control, neutral wells = 0 | activation, % at 12.5 µM | 0.75% of 300,000 active | AID 588334;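 active means mean activation of at least 80% with every replicate also reaching 80%; inconclusive means mean reaches 80% but some replicate falls short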;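 further: 0% = neutral control wells and 100% = parthenolide positive control wells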
# GAA850 FXN act: frataxin GAA850 promoter activation | HEK293 lucGAA850 FXN promoter luciferase reporter, 24 h; percent of 10 µM SAHA response | activation, % at 6 µM | 0.56% of 360,000 active | AID 540364;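 active means activation above the average of all compounds screened plus 3 SD, cutoff fixed separately per campaign, cut at about 7.5% in these data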;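 further: 0% = DMSO wells and 100% = 10 µM SAHA wells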
# Wnt act: activators of Wnt/beta-catenin signaling; Wnt/beta-catenin reporter cell assay, activator, plate reader; 1.2% of 300,000 active; activation, % at 9.35 µM; in the data active means activation above about 30%, passing the limit was not always enough; inconclusive means no clear call, values can overlap the other calls;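 further: 0% = neutral control wells and 100% = positive control wells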
# The depositor's hits bear a star; u = inconclusive; x = no result given. Most compounds without a hit are left out; they make up all but 4.2% or so of the library.
SMILES,esBAF inh,AHR act,MITF TRPM1 HTS,GAA850 FXN act,Wnt act
CC(C)CC#Cc1cnc2c(c1)C(=O)N([C@@H](C)CO)C[C@@H](C)[C@@H](CN(C)C(=O)c1cccc(F)c1)O2,-4,x,x,x,x
CCOCCCNc1ncnc2c1[nH]c1ccccc12,-10,50*,9,2,-2
CC(C)[C@@H](CO)NC(=O)c1ccc2c3n(nc2c1)-c1ccc(Cl)cc1CO3,59*,-7,89*,5,45*
CCOc1ccccc1-c1nc(-c2ccc(C)nc2OC)no1,69*,7,x,5,51*
CC(=O)N[C@@H]1CC[C@H](CCNC(=O)C2CCC2)O[C@H]1CO,3,x,x,x,x
C[C@@H]1CN([C@@H](C)CO)C(=O)c2cc(N(C)C)ccc2O[C@@H](C)CCCCO[C@@H]1CN(C)Cc1ccncc1,-1,x,x,x,x
C[C@H]1CN([C@@H](C)CO)C(=O)c2cc(NS(=O)(=O)c3cn(C)cn3)ccc2O[C@@H]1CN(C)C,1,x,x,x,x
COc1ccc(N=c2cc(-c3ccc(OC)cc3)oc3ccccc23)cc1,x,-1,20,4,119*
Cc1cccc(OCc2nc3ccccc3c(=O)n2N)c1,59*,21,67,-1,25
COc1ccc(CN(C)C[C@@H]2OCCCC[C@H](C)Oc3ccc(NC(=O)Cc4ccccc4)cc3C(=O)N([C@H](C)CO)C[C@H]2C)cc1,0,x,x,x,x
Clc1ccccc1OCc1nnc(-c2ccccc2Br)o1,115*,4,99*,3,x
CC=Cc1ccc2n(c1=O)C[C@H]1[C@H](CO)[C@@H](C(=O)NCc3ccccn3)[C@@H]2N1CCC (mixture of isomers),5,x,x,x,x
C[C@H](CO)N1C[C@H](C)[C@H](CN(C)C(=O)Nc2cccc(F)c2)OCc2ccccc2-c2ccccc2C1=O,3,x,x,x,x
O=C(C[C@H]1CC[C@H]2[C@@H](COC[C@H](O)CN2Cc2cccc(-c3ccncc3)c2)O1)N1CCOCC1,3,x,x,x,x
O=C(Cc1cccs1)Nc1ccc(-c2nc3ccccc3[nH]2)cc1,x,-4,34,4,x
COCC1CCN(C(=O)C2CCC(=O)N(C3CCCC3)C2)CC1 (stereo not drawn),12,-1,17,3,1
CCC(=O)Nc1ccc2c(c1)C(=O)N(C)C[C@@H](OC)[C@H](C)CN[C@@H](C)CO2,-19,x,x,x,x
O=C(C[C@H]1C[C@H]2c3cc(NC(=O)Nc4ccc(C(F)(F)F)cc4)ccc3O[C@H]2[C@H](CO)O1)NCc1ccccn1,-5,x,x,x,x
COc1cccc(-c2nnc3sc(-c4cccs4)nn23)c1,9,-19,x,2,x
CCCN1C(=O)/C(=C2\SC(N3CCCCC3)=NC2=O)c2ccccc21,74*,19,79,7,12
O=c1c2oc3ccccc3c2[nH]c(=S)n1-c1ccccc1,-1,66*,-9,2,x
CO[C@@H]1CN(C)C(=O)c2cc(NC(=O)C3CC3)ccc2OC[C@H](C)N(Cc2ccncc2)C[C@@H]1C,-6,x,x,x,x
c1ccc(-c2cnc(C3CCCCC3)o2)cc1,53*,x,48,1,0
C/C(=N/NC(=O)c1ccncc1)c1ccc(NC(=O)c2ccc(Cl)cc2Cl)cc1,x,8,88*,3,24
C=CCn1c(=N)n(CC(=O)OC)c2ccccc21,-6,4,6,-1,0
SMILES,esBAF inh,AHR act,MITF TRPM1 HTS,GAA850 FXN act,Wnt act
C[C@@H]1CN([C@H](C)CO)C(=O)c2cc(-c3cccnc3)cnc2O[C@H]1CN(C)C(=O)C1CCC1,1,x,x,x,x
Cn1cccc1-c1nc2ccc([N+](=O)[O-])cc2[nH]1,u,3,99*,7,14
COCCCNC(=O)COc1ccc(Cl)c(C)c1,10,14,x,1,7
C/C(=N\NC(=O)c1sccc1-n1cccc1)c1cccs1,x,78*,28,2,2
COc1ccc(N2CCN(c3ccc(NC(=O)/C=C\C(=O)O)cc3)CC2)cc1,-5,2,-5,0,45*
COCC(=O)N1C[C@@H](C)[C@H](OC)CN(C)C(=O)c2ccc(NC(=O)c3cc(C)on3)cc2OC[C@H]1C,2,x,x,x,x
CC(C)(C)NC(=O)CSc1nc(-c2ccc(F)cc2)cs1,x,16,71,6,38*
CCC(=O)NC(=S)Nc1ccc(OC)cc1OC,x,70*,-3,2,1

# Source: PubChem BioAssay (several laboratories)
